Molecules are shown by their SMILES. Records with an inconclusive call do not appear. The source made the active and inactive calls. The calls were made as follows, unless noted: active = hit-call score of the fitted dose curve at least 0.9, where 1 is the maximum; inactive = score below 0.9.

The nature of test [1]: CCTE_Shafer_MEA_acute_burst_duration_mean: CCTE's Neural Acute Assay for Mean Burst Duration, Shafer Lab (AID 2284014).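 Also: hits are decreases in mean burst duration relative to DMSO controls.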 In short, it runs like this:
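Mean burst duration was compared between a 40 min baseline and a 40 min recording in the presence of compound (0.03-40 uM, 37 C), giving percent change per well. Cultures were rat cortical neurons at DIV 13 or 15; wells needed ≥10 active electrodes.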

Test [2] can be described thus: CCTE_Shafer_MEA_acute_per_burst_spike_number_mean: CCTE's Neural Acute Assay for Average Number of Spikes Per Burst, Shafer Lab (AID 2284015).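 Also: hits are decreases in mean spikes per burst versus baseline.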 The method in brief: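 Read-out: percent change in mean spikes per burst, each well's post-exposure 40-min recording versus its own 40-min baseline. Rat cortical cultures, DIV 13 or 15, compounds 0.03-40 uM; DMSO is negative control, loss-of-signal fitting.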

Test [3] can be described thus: CCTE_Shafer_MEA_acute_interburst_interval_mean: CCTE's Neural Acute Assay for Mean Interburst Interval, Shafer Lab (AID 2284016).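 Also: percent change of mean interburst interval versus each well's own pre-dose baseline; curves fitted for decrease in interburst interval relative to DMSO.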 In short, it runs like this:
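Rat cortical cultures, DIV 13/15; 20 min equilibration, 40 min baseline, compound 0.03-40 uM, 40 min re-recording, 37 C. Spikes detected at 8x rms noise (300-5000 Hz band-pass). Endpoint: % change in interburst interval, fitted in loss direction vs DMSO.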

A short description of test [4]: CCTE_Shafer_MEA_acute_burst_percentage_mean: CCTE's Neural Acute Assay for Percentage of Spikes in a Burst, Shafer Lab (AID 2284017).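 As to AC50: curve fitted for loss of signal so potency reflects decreased burst percentage.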 The method in brief: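 Rat cortical cultures, DIV 13/15, 37 C. Spikes detected at 8x rms noise (300-5000 Hz band-pass). Burst spikes/total spikes averaged across electrodes per well; % change post- vs pre-treatment (40 min each), loss-of-signal fit vs DMSO.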

The nature of test [5]: CCTE_Shafer_MEA_acute_burst_percentage_std: CCTE's Neural Acute Assay for Standard Deviation of Burst Percentage, Shafer Lab (AID 2284018).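 Also: fitted in the negative direction so actives lower burst percentage SD.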 In short, it runs like this: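 Value is percent change from baseline in the across-electrode SD of spikes-in-bursts percentage, wells with >/= 10 active electrodes. Acute 40-min exposure to 0.03-40 uM on DIV 13 or 15 rat cortical cultures, recorded at 37 C after 40-min baseline.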

Test [6] is described as follows: CCTE_Shafer_MEA_acute_per_network_burst_spike_number_mean: CCTE's Neural Acute Assay for Average Number of Spikes in a Network Burst, Shafer Lab (AID 2284019).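 As to AC50: curve fitted for loss of signal so actives reduce spikes per network burst.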 The method in brief:
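Percent change from baseline in mean spikes per network burst, spikes detected at 8x rms noise. Each compound at 0.03-40 uM in at least three wells of rat cortical cultures, recorded 40 min before and 40 min during exposure.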

Test [7] is described as follows: CCTE_Shafer_MEA_acute_per_network_burst_spike_number_std: CCTE's Neural Acute Assay for Standard Deviation of Number of Spikes in a Network Burst, Shafer Lab (AID 2284020).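 Also: fitted for decrease in spike-number SD versus DMSO so actives lower it.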 The method in brief:
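Endpoint: percent change from 40 min baseline in standard deviation of spikes per network burst, after 40 min compound exposure (0.03-40 uM, 37 C). Cortical rat neurons on MEA at DIV 13 or 15; spikes detected at 8x rms noise, 300-5000 Hz band-pass.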

The nature of test [8]: CCTE_Shafer_MEA_acute_per_network_burst_electrodes_number_mean: CCTE's Neural Acute Assay for Mean Number of Electrodes in a Network Burst, Shafer Lab (AID 2284021).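 Also: curves fitted for decreases only so hits reduce electrodes per burst.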 In short, it runs like this:
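Cultures of rat cortex neurons were exposed on DIV 13 or 15 to compounds at 0.03-40 uM in at least three wells each. Activity over 40 min before and 40 min after exposure at 37 C gave the percent change in electrodes per network burst.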

Test [9] is described as follows: CCTE_Shafer_MEA_acute_network_burst_percentage: CCTE's Neural Acute Assay for Percentage of Network Bursts, Shafer Lab (AID 2284022).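 Also: curves fitted for loss so actives lower network burst percentage.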 The method in brief:
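Cortical neurons from rat were grown over microelectrode arrays and used on day 13 or 15 in vitro. Wells with at least 10 active electrodes received test chemical at 0.03-40 uM. Activity during 40 min of exposure was compared with the preceding 40-min baseline.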

The nature of test [10]: CCTE_Shafer_MEA_acute_cross_correlation_area: CCTE's Neural Acute Assay for Area of Cross Correlation, Shafer Lab (AID 2284024).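 Also: rat primary cortical neuron networks on 48-well MEA at DIV 13 or 15 with 40 min exposure; area under pooled inter-electrode spike cross-correlation near zero lag as percent change from own baseline; curves fitted for loss of cross-correlation area so actives lower synchrony.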 In short, it runs like this: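 Acute exposure of mature rat cortical networks (day 13 or 15 post-plating) to 0.03-40 uM compound. Spontaneous spiking on MEA, 40 min pre- and post-dose at 37 C.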
The nature of test [11]: CCTE_Shafer_MEA_acute_cross_correlation_HWHM: CCTE's Neural Acute Assay for Cross Correlation at Half Width at Half Maximum, Shafer Lab (AID 2284026).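 Also: spontaneous network firing of rat primary cortical neurons on multiwell microelectrode arrays; percent change per well from pre-dose baseline in spike cross-correlogram half width; hits are a decrease in cross-correlogram half width relative to DMSO.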 In short, it runs like this:
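Primary cortex (rat), MEA, DIV 13/15; compound 0.03-40 uM; 40 min pre + 40 min post at 37 C; spike threshold 8x rms; wells need ≥10 active electrodes; endpoint = % change in cross-correlogram HWHM vs baseline, DMSO negative control.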

A short description of test [12]: CCTE_Shafer_MEA_acute_synchrony_index: CCTE's Neural Acute Assay for Synchrony, Shafer Lab (AID 2284027).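 Also: network synchrony index of spontaneous spiking in primary rat cortical neurons on MEAs; fitted for loss of signal so actives lower synchrony relative to DMSO.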 In short, it runs like this: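 Plates equilibrated 20 min at 37 C, baseline recorded 40 min, compound (0.03-40 uM) added, then 40 min more recorded. Cells: primary rat cortical neurons, DIV 13 or 15. Per-well synchrony index change analysed in negative direction against DMSO.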

The target of test [13] is Estrogen receptor (Homo sapiens) (UniProt P03372). The test can be described thus: CCTE_Deisenroth_AIME_96WELL_LUC_Active: CCTE's 96-well Estrogen Receptor Transactivation Assay with AIME metabolic competence (ERTA luciferase; metabolism positive), Deisenroth Lab (AID 2284023; active = hit-call score of the fitted dose curve at least 0.9, where 1 is the maximum). In short, it runs like this:
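Metabolism-positive mode: induced rat hepatic S9 in alginate microspheres conditions test solutions (0.002 - 200 uM, 10 points) for 2 hours. VM7Luc4E2 ER luciferase reporter cells then exposed 24 h; positive-direction fit against 17beta-estradiol, n=4 typical.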

The target is the same in test [14]. The test can be described thus: CCTE_Deisenroth_AIME_96WELL_LUC_Inactive: CCTE's 96-well Estrogen Receptor Transactivation Assay without AIME metabolic competence (ERTA luciferase; metabolism negative), Deisenroth Lab (AID 2284025; active = hit-call score of the fitted dose curve at least 0.9, where 1 is the maximum). In short, it runs like this:
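Metabolism-negative arm: chemicals (0.002–200 uM, 10 points) incubated 2 h with alginate-water microspheres, then medium moved onto VM7Luc4E2 cells for 24 h luciferase read-out. Positive direction vs 17beta-estradiol; n≥4 experiments.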

A short description of test [15]: CCTE_Deisenroth_AIME_96WELL_CTox_Active: Cytotoxicity Assessment (CTOX) in CCTE's 96-well Estrogen Receptor Transactivation Assay with AIME metabolic competence (metabolism positive), Deisenroth Lab (AID 2284028; active = hit-call score of the fitted dose curve at least 0.9, where 1 is the maximum). In short, it runs like this: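 Cytotoxicity in VM7Luc4E2 breast cells after 24 h exposure to medium from a 2 h metabolic pre-incubation with induced rat hepatic S9 in alginate microspheres; fluorescent live-cell protease readout, 10-point series 0.002–200 uM, n=4.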

A short description of test [16]: CCTE_Deisenroth_AIME_96WELL_CTox_Inactive: Cytotoxicity Assessment (CTOX) in CCTE's 96-well Estrogen Receptor Transactivation Assay without AIME metabolic competence (metabolism negative), Deisenroth Lab (AID 2284029; active = hit-call score of the fitted dose curve at least 0.9, where 1 is the maximum). In short, it runs like this:
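Metabolism-negative mode: alginate-water lids without rat S9, 2 h pre-incubation of 10-point series (0.002 - 200 uM). Conditioned medium on VM7Luc4E2 cells 24 h; loss of fluorescent live-cell protease signal marks cytotoxicity.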

In test [17] the target is Estrogen receptor (Homo sapiens) (UniProt P03372). The test can be described thus: CCTE_Deisenroth_AIME_384WELL_LUC_Active: CCTE's 384-well Estrogen Receptor Transactivation Assay with AIME metabolic competence (ERTA luciferase; metabolism positive), Deisenroth Lab (AID 2284030; active = hit-call score of the fitted dose curve at least 0.9, where 1 is the maximum). The method in brief:
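In this metabolism-positive format, a 2-hour exposure to alginate-immobilized rat S9 precedes a 24 hour luciferase transactivation readout in VM7Luc4E2 cells. Dosing spans 10 concentrations from 0.002 to 200 uM.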

A short description of test [18]: CCTE_Harrill_HTTr_CellCount_MCF7: CCTE's Cell Proliferation Assessment for the High-Throughput Transcriptomics (HTTr) Platform, Harrill Lab (AID 2284012; active = hit-call score of the fitted dose curve at least 0.9, where 1 is the maximum;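 also: cells exposed to compound for six hours; intended direction is loss of nuclei count meaning fewer cells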). In short, it runs like this:
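Cell count served as viability reporter: loss of Hoechst-stained nuclei, counted by high content imaging, marks decreased growth or survival. Exposure was 6 h in MCF-7 cells across eight concentrations, with DMSO as baseline.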

The nature of test [19]: CCTE_Shafer_MEA_dev_firing_rate_mean: CCTE's Neural Network Formation Assay for Mean Firing Rate, Shafer Lab (AID 2284031). The method in brief: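 Steps: seed rat cortical cells (1.5 x 10^5/well) with laminin on PEI-coated MEA; dose day 0; record DIV 5/7/9/12, full media and compound exchange after DIV 5 and 9 recordings; compute well-mean firing rate AUC.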
A short description of test [20]: CCTE_Shafer_MEA_dev_per_burst_spike_percent: CCTE's Neural Network Formation Assay for Percent of Spikes in a Burst, Shafer Lab (AID 2284032). The method in brief: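 Value is trapezoidal AUC over recordings on days 5, 7, 9 and 12 of the well-mean fraction of spikes falling in single-electrode bursts; rat cortical cultures exposed continuously from plating, treatment renewed DIV 5 and 9, fitted downward against DMSO.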

Sequence of Estrogen receptor (Homo sapiens) (P03372 whole entry, looked up): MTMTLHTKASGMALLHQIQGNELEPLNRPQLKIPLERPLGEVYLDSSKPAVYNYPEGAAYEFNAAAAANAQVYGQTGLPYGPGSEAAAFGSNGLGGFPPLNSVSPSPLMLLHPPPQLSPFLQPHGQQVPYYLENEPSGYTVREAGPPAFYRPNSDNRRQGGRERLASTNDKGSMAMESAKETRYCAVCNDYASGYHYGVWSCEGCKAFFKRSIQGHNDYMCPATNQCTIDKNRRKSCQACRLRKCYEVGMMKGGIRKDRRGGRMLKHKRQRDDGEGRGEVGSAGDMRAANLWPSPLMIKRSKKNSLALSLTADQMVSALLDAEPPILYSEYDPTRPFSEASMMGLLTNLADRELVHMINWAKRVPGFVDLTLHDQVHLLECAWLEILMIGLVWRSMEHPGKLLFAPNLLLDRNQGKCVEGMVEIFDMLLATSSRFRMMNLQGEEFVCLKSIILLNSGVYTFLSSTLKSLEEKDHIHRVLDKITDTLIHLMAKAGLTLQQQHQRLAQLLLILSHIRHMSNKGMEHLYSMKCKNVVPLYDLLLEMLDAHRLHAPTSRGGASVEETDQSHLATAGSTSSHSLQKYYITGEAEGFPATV

By AC50 is commonly meant the midpoint of the concentration-response curve, whichever way the signal moves. `CC/C=C\CCOC(=O)c1ccccc1O`: the molecule was called inactive in test [1], in test [2], in test [4], in test [5], in test [7] and in test [8]. Also, the call in [9], in [10], in [11] and in [12] was inactive. Besides, the AC50 was 15 µM (active) in test [3] and 0.003 µM (active) in [6].
`Oc1ccc(/C=C/c2cc(O)cc(O)c2)cc1`: the concentration at half-maximal activity (AC50) in test [13] was 4.94 µM (active); in test [14] it was 15.2 µM (active); in test [15], 70.2 µM (active); in test [16], 40.5 µM (active).
Consider `CCCC(C)C(=O)OCC` (stereo not given), for which the call in [1], in test [2], in test [3], in [4], in [5] and in test [6] was inactive. The molecule was classed as inactive in test [7], in test [8], in [9], in [10], in [11] and in test [12].
As to `Nc1cccc(N)n1`, the molecule was called inactive in test [1], in test [3], in test [8], in test [10] and in test [11]. Further, the AC50 is 0.0154 µM (active) in [2]; 0.003 µM (active) in [4]; 0.003 µM (active) in [5]; 0.0456 µM (active) in test [6]; 0.0117 µM (active) in test [7]; 0.00318 µM (active) in [9]. Also, the AC50 in test [12] is 0.003 µM (active).
Consider `O=C(O)CC(C(=O)O)S(=O)(=O)O` (stereo not given), for which the molecule was called inactive in test [17].
As to `O=C(O)CCC(=O)O`, the molecule was called inactive in [18] and in [17].
Turning to `Cc1noc(NS(=O)(=O)c2ccc(N)cc2)c1C`, the outcome in test [18], in test [19] and in [20] was inactive.
As for `Nc1nc(N)nc(-c2ccccc2)n1`, the call in [1], in test [2], in test [3], in [4], in [5] and in test [6] was inactive. The molecule was classed as inactive in [7], in test [8], in test [9], in [10], in test [11] and in [12].
On to `CC(C)C(=O)OCCc1ccccc1`, for which the result in test [1], in test [2], in [3], in test [4], in test [5] and in test [6] was inactive. The molecule was classed as inactive in test [7], in test [9], in [10], in test [11] and in test [12]. The AC50 in test [8] was 0.0213 µM (active).

Source of the values: PubChem BioAssay (EPA / NIEHS).
